Screens deposited in PubChem by National Center for Advancing Translational Sciences (NCATS).
Lassa entry inh: Lassa virus entry inhibition; Lassa virus pseudotype entry inhibition, cell reporter; Potency, µM (titrated, usually from 37.9 µM), for inactives: at the highest dose activity change, negative = inhibition, actives largely listed as inhibitors; hit rate 1.2% among 300,000; calls by dose curve; tested in HEK293 cells; also: nearly all actives have a fitted effect of over 50% in size
MARV entry inh: inhibitors of Marburg virus binding or cell entry | Marburg virus pseudotyped entry inhibition, cell reporter | Potency, µM (top dose mostly 37.8 µM), for the others: at the highest dose activity change, negative = inhibition, most hits filed as inhibitors | hit rate 1.8% among 300,000 | AID 540276; calls by dose curve; tested in HEK293 cells
Vaccinia mCherry: inhibitors of vaccinia virus infection (mCherry reporter signal); Vaccinia virus mCherry reporter infection, fluorescence; Potency, µM (highest dose often 36.5 µM), for the others: at the highest dose activity change, negative = inhibition, usual class: inhibitors; hit rate 0.63% among 310,000; AID 720579; calls by dose curve; tested in A549 cells; also: nearly all actives have a fitted effect of over 35% in size
VACV Venus inh: vaccinia inhibition (Venus reporter); Vaccinia virus Venus reporter expression, fluorescence; Potency, µM (doses to about 36.5 µM), inactives show at the highest dose activity change, negative = inhibition, usual class: inhibitors; hit rate 0.46% among 330,000; AID 720580; calls by dose curve; tested in A549 cells; also: nearly all actives have a fitted effect of over 30% in size
The depositor's hits bear a star; i = inactive; ? = inconclusive; / = no result shown; ! = not active in a repeat; [ ] = dose if it differs, or a comment. Compounds with a hit are over-represented: about 2.5% of the library has one in this group of screens. % is scaled to controls: 0 for no effect and ±100 for the full control effect; potency is read from the fitted curve at half-maximal effect.

SMILES | Lassa entry inh | MARV entry inh | Vaccinia mCherry | VACV Venus inh
CN1C(=O)C(CC(=O)Nc2ccc(F)cc2)N(CCCc2ccccc2)C1=S (stereo not given) | ? | 11µM* | / | ?
Cc1ccc(N2C(=O)NC(=O)/C(=C\c3cc(C)n(-c4sc5c(c4C#N)CCCC5)c3C)C2=O)cc1 | ? | 2.5µM* | -15% | -15%
O=C(NC(=S)NC(c1ccccc1)c1ccncc1)c1ccccc1 (stereo not given) | ? | 6.5µM* | -2% | -15%
COc1ccccc1-c1ccc(C(=O)N(C)CC2COCCO2)c(N2CCN(c3ccccc3F)CC2)n1 (stereo not given) | / | / | -7% | -11%
NC(Cc1ccc(F)cc1)c1csc(Nc2cnccn2)n1 (stereo not given) | / | / | 10µM* | 11µM*
S=P(N1CCCCCC1)(N1CC1)N1CC1 | ? | 7.1µM* | -23% | -15%
COc1ccc(OCCNc2cc(N3CCOCC3)ccc2[N+](=O)[O-])cc1 | -14% | ? | 11µM* | ?
O=C(NC1CC1)[C@@H]1C[C@H](Sc2nc3ccccc3[nH]2)CN1CC1CCCCC1 | / | / | -18% | -12%
Cc1ccc(S(=O)(=O)c2c(C)nn(C(C)(C)C)c2OC(=O)c2cccs2)cc1 | 13µM* | ? | / | ?
CN(C)c1ccc(C(=O)c2ccc(N(C)C)c3ccccc23)cc1 | 0.25µM* | ? | / | ?
CCCCCCCCCCCCCCCC[n+]1cccc2ccccc21 | 7.9µM* | ? | 10µM* | 10µM*
Cc1ccc2c(-c3ccnc(Nc4ccccc4)n3)c(-c3ccc(F)cc3)nn2n1 | 25µM* | / | / | /
C=C(CO[C@@H]1C=C[C@@H](c2ccccc2)O[C@@H]1COC)c1ccccc1 | / | -4%[14.2 µM] | / | /
C[C@]12c3[nH]c4ccc(Cl)cc4c3CCN1C(=O)[C@@H](CC(=O)NCc1cccc(C(F)(F)F)c1)C[C@@H]2C(=O)N1CCOCC1 | / | / | -18% | ?
Cc1c(CCOC(=O)c2ccc(N3CCOCC3)c([N+](=O)[O-])c2)sc[n+]1CC#N | 13µM* | ? | ? | -26%
COc1cc(-c2cc(C)c3c(OC)ccc(OC)c3n2)cc2c1OCCN(C(=O)Cn1nc(C)cc1C)C2 | / | / | -20% | -4%
COc1cccc(-c2nc3cc4c(cc3cc2CN(C(=O)c2cc(C)nn2C)C2CC2)CCC4)c1OC | / | / | -20% | -7%
CCN(CC)C(=O)CSc1nc(N)c(C(=O)Nc2ccc(OC)cc2)s1 | -4% | 1% | 13µM* | ?
COc1ccc(COC(=O)N/N=C2\C[C@@H](O)[C@@H](O)[C@@H]3[C@@H]4C(=O)N(Cc5ccccc5)C(=O)[C@@H]4CC[C@H]23)cc1 | / | -25%[14.2 µM] | / | /
Cc1cccc(CNC(=O)c2cnn(-c3ncc(C)c(-c4ccc(F)cc4)n3)c2C)n1 | / | / | -3% | -22%
O=C(NC1CCCC1)C(c1ccncc1)N(Cc1ccccc1)C(=O)c1ccc(-c2ccccc2)[nH]1 (stereo not given) | ? | ? | -25% | -30%
OCCNCCCOc1ccc(Cl)cc1Br | -7% | 21µM* | / | /
O=C(Nc1nccs1)[C@@H]1CC=C[C@@H]2CCN(C3CC3)C(=O)[C@@H]21 | / | / | i | -8%
COc1ccc(C)cc1NC(=O)c1sc2ncnc(N3CCN(c4ccccn4)CC3)c2c1C | / | 6%[46.1 µM] | 5% | -3%
COc1ccc(CCNC(=O)c2c(N)n(CCN3CCOCC3)c3nc4ccccc4nc23)cc1OC | 18µM* | ? | ? | ?
SMILES | Lassa entry inh | MARV entry inh | Vaccinia mCherry | VACV Venus inh
Cc1ccc(CN2[C@H](C)[C@H](c3ccccc3)OCCS2(=O)=O)cc1 | / | / | -10% | -27%
COc1ccc(-c2nc(NC(=O)c3c(C)noc3C)sc2C)cc1 | ? | -23% | -13% | -9%
Cc1ccc(CNC(=O)CSc2c3c(nc4cc(Cl)ccc24)CCCC3)o1 | 21µM* | ? | / | /
COc1ccccc1/C=C/c1nc2ccccc2[nH]1 | / | / | -4% | -29%
COC(=O)CC=C[C@@H](C)[C@H](NC(=O)OC)c1ccccc1Br | / | -29%[14.2 µM] | / | /
COc1cccc(CN2C(=O)NC(C)(C3CCN(Cc4cccc(O)c4)CC3)C2=O)c1OC (stereo not given) | / | / | -3% | -22%
CCOC(=O)c1ccccc1OCc1cc(/C=N/NC(=O)c2cccnc2)ccc1OC | ? | ? | -7% | -17%
O=C(c1cccc(C(=O)N(c2ccccn2)C2CCCCC2)c1)N(c1ccccn1)C1CCCCC1 | ? | 9.2µM* | -26% | -24%
CC(=NNc1nc2ccccc2o1)c1ncccn1 | 0.89µM* | 0.4µM* | 0.71µM* | ?
O=c1c(Br)ccc(Br)cc1Br | ? | 4.5µM* | ? | ?
CCCCCCSc1cccc(-c2nc3cc(C)ccn3c2NC2CCCCC2)c1 | / | / | -1% | -26%
COc1ccc(C=CNC(=O)Cc2ccc(OC)c(OC)c2)cc1 | / | 24%[14.2 µM] | / | /
O=C(O)C12C3CCC(O3)C1(C(=O)O)C1CCC2O1 (stereo not given) | 8%[46.1 µM] | 2% | -16% | -15%
COc1cc(NC(=O)c2cc([N+](=O)[O-])ccc2NC(=O)CNCc2ccccn2)cc(OC)c1 | 11µM* | -18%[46.1 µM] | -27% | -14%
COc1ccc(-c2cc(C3CCN(Cc4cccc(C(F)(F)F)c4)CC3)[nH]n2)cc1 | ? | 10µM* | -28% | ?
CCOC(=O)C1=C(C)C(c2ccc(OC)cc2)NC(=S)N1 (stereo not given) | 5% | -8% | / | /
NC(=S)NN=Cc1nccc2c(C(F)(F)C(F)(F)C(F)(F)F)cccc12 | / | / | 0.32µM* | 1µM*
Cc1ccc(S(=O)(=O)c2nc(S(C)(=O)=O)sc2N(C)C)cc1 | -29% | 9% | -16%[1.46 µM] | 11µM*
CCCCNc1ncnc2c1cnn2-c1ccccc1 | ? | 10µM* | / | ?
COc1cc(C=NNc2ncnc3c2cnn3Cc2ccccc2)ccc1O | 7.9µM* | / | / | /
C(=Cc1c[nH]c2ccccc12)c1ccc2ccccc2n1 | ? | 2.2µM* | 0.71µM* | -10%
C=CC[n+]1c(-c2ccc(OC)c(OC)c2)csc1NNC(=O)Nc1ccccc1 | 10µM* | ? | ? | ?
CC1CCN(CCOc2ccc(C(=O)c3ccccc3)cc2)CC1 | -27% | ? | -18% | -14%
CCOC(=O)C1=C(C)NC(=S)NC1c1ccc(-c2ccc(Cl)cc2)o1 (stereo not given) | -5% | 13µM* | i | -19%
COc1ccccc1CNc1ncnc2nc[nH]c12 | 8% | -36% | 3.5µM*! | ?
CNc1ccc(/C=C/c2ccnc3ccccc23)cc1 | / | / | -22% | 12%
Cc1ccc(NC(=O)Cn2ncn3c(cc4ccccc43)c2=O)cc1C | / | 13µM* | -12% | -11%
CCCC(=O)N1CCN(c2nc(CC(C)C)c3c(c2C#N)CCC3)CC1 | 13µM* | ? | -24% | -15%
CCOCCN1CCN(c2c(CC)c(C)nc3cc(-c4cc(OC)cc(OC)c4)nn23)CC1 | ? | ? | -18% | ?
Cc1ccc(C(=O)Nc2cc3ccccc3oc2=O)cc1 | 2.8µM* | ? | -4% | -24%
